# From PubChem BioAssay (Tox21)
# A number with no mark means an inactive call. Inconclusive results are not listed. A call without a number means that no potency is given here. Active and inactive are the calls of the source. Unless noted, the call rests on the fitted dose curve; in most records, active means well fitted curve in the direction sought with a large enough effect in the repeat runs; inconclusive means weak or mixed curves; inactive means no such curve, though single readings can be large; an effect the other way counts as inactive or inconclusive.
# How the values were obtained:
# [1] = target: Acetylcholinesterase (Homo sapiens) (UniProt P22303); test: Acetylcholinesterase (AChE) small molecule antagonists: enzyme-based qHTS assay (AID 1347397; calls by dose curve; further: nearly all actives have a fitted effect of over 55% in size); settings: Potency: AChE enzyme activity inhibition
# How it was run: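 Human recombinant acetylcholinesterase; substrate acetylthiocholine; thiocholine quantified with DTNB (colorimetric). Compound preincubation 30 min RT; reaction 10 min RT.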
# [2] = target: Acetylcholinesterase (Homo sapiens) (UniProt P22303); test: Acetylcholinesterase (AChE) small molecule antagonists: fluorescence cell-based qHTS assay (AID 1347398; calls by dose curve; further: nearly all actives have a fitted effect of over 50% in size); settings: Potency: AChE activity
# How it was run: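 Thiocholine generated from acetylthiocholine by SH-SY5Y cell AChE is detected with Thiolite Green (Ex/Em 490/520 nm) after 40 min at room temperature, following 30 min compound pretreatment at 37 C.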
# [3] = target: Cytochrome P450 2D6 (Homo sapiens) (UniProt P10635); test: Cytochrome P450 Family 2 Subfamily D Member 6 (CYP2D6) small molecule antagonists: luciferase reporter qHTS assay (AID 1671196); further: nearly all actives have a fitted effect of over 50% in size
# How it was run: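 Each well received CYP2D6 with its proluciferin substrate and chemical, sat 10 min, then got NADPH regeneration solution for 1 h at room temperature. Luminescence in RLU served as the activity measure.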
# [4] = target: Cytochrome P450 2C19 (Homo sapiens) (UniProt P33261); test: Cytochrome P450 Family 2 Subfamily C Member 19 (CYP2C19) small molecule antagonists: luciferase reporter qHTS assay (AID 1671197); further: nearly all actives have a fitted effect of over 65% in size
# How it was run: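 P450-Glo CYP2C19 screening system; proluciferin substrate; DMSO compound stocks; 10 min RT preincubation; NADPH regeneration, 1 h at 37C; luciferin detection reagent, 20 min RT; luminescence as RLU.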
# [5] = target: Cytochrome P450 2C9 (Homo sapiens) (UniProt P11712); test: Cytochrome P450 Family 2 Subfamily C Member 9 (CYP2C9) small molecule antagonists: luciferase reporter qHTS assay (AID 1671198); further: nearly all actives have a fitted effect of over 50% in size
# How it was run: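 CYP2C9 activity was measured with a P450-Glo proluciferin substrate. Enzyme–substrate mix was held with compound for 10 min at room temperature, then NADPH regeneration solution was added for 1 h at 37C. Luciferin product was read as luminescence.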
# [6] = target: Cytochrome P450 1A2 (Homo sapiens) (UniProt P05177); test: Cytochrome P450 Family 1 Subfamily A Member 2 (CYP1A2) small molecule antagonists: luciferase reporter qHTS assay (AID 1671199); further: nearly all actives have a fitted effect of over 50% in size
# How it was run: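 Enzymatic CYP1A2 assay, human, luminescent: 10 min compound–enzyme–substrate preincubation, 1 h NADPH-dependent turnover, 20 min detection step, room temperature throughout. Reduced light indicates lower CYP1A2 activity.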
# [7] = target: Voltage-gated inwardly rectifying potassium channel KCNH2 (Homo sapiens) (UniProt Q12809); test: Human Ether-a-go-go-Related Gene (hERG) channel small molecule antagonists: fluorescence cell-based qHTS assay (AID 1671200); further: nearly all actives have a fitted effect of over 50% in size
# How it was run: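 hERG-U2OS cells plated overnight at 37 C, loaded with FluxOR II dye 1 h at RT in dark; after 10 min, thallium stimulus added. Fluorescence (480/540 nm) read kinetically for 2 min at 1 s intervals.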
# [8] = target: Acetylcholinesterase (Homo sapiens) (UniProt P22303); test: Acetylcholinesterase (AChE) small molecule antagonists: enzyme-based qHTS assay with human liver microsomes (AID 1347399; calls by dose curve; further: nearly all actives have a fitted effect of over 60% in size); settings: Potency: qHTS inhibition
# How it was run: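 Recombinant human AChE (50 mU/mL in the enzyme mix) and human liver microsomes (0.25 mg/mL final) were preincubated with compound and NADPH (0.25 mg/mL final) for 30 min at 37 C. Acetylthiocholine/DTNB was then added; thiocholine was read colorimetrically after 10 min at room temperature.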
# [9] = target: Cytochrome P450 3A4 (Homo sapiens) (UniProt P08684); test: Cytochrome P450 Family 3 Subfamily A Member 4 (CYP3A4) small molecule antagonists: luciferase reporter qHTS assay (AID 1671201); further: nearly all actives have a fitted effect of over 50% in size
# How it was run: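 P450-Glo CYP3A4 luminescent assay: compounds preincubated 10 min at room temperature with enzyme and proluciferin substrate, NADPH regeneration added, 1 h room-temperature reaction, stopped with luciferin detection reagent; luminescence read after 20 min. Ketoconazole positive control.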
# Potency means the concentration at half of the fitted maximal effect.
# Chain of Cytochrome P450 2D6 (Homo sapiens) (P10635 whole entry, looked up): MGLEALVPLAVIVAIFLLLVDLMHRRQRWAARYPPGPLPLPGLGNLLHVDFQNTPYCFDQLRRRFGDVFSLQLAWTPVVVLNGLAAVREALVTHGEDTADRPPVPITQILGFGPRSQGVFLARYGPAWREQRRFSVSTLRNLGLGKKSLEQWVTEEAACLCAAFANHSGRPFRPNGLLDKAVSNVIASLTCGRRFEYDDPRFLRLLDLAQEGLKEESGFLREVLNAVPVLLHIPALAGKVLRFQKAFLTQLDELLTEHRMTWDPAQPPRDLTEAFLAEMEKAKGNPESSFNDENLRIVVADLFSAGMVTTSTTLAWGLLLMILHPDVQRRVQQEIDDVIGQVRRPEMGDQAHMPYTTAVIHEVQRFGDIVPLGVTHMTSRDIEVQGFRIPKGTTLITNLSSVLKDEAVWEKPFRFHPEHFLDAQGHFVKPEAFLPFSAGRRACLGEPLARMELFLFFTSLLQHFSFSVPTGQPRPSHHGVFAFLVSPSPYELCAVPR
# Chain of Acetylcholinesterase (Homo sapiens) (P22303 whole entry, looked up): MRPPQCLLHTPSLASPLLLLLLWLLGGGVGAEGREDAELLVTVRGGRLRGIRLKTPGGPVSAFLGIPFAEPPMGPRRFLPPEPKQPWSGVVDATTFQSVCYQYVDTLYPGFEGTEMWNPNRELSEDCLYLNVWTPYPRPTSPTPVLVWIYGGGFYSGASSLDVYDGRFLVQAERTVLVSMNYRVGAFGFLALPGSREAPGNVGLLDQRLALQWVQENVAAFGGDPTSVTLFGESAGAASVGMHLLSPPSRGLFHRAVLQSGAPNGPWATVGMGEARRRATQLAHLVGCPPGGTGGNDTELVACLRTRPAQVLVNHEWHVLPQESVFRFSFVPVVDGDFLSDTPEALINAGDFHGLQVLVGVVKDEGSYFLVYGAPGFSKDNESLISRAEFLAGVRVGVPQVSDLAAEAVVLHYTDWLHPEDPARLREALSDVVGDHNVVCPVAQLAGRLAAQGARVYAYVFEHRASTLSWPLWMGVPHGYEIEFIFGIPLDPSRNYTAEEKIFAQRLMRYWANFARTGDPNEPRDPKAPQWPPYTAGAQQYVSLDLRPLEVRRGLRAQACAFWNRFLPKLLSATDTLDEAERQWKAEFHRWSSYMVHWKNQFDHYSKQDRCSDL
# Chain of Cytochrome P450 2C19 (Homo sapiens) (P33261 whole entry, looked up): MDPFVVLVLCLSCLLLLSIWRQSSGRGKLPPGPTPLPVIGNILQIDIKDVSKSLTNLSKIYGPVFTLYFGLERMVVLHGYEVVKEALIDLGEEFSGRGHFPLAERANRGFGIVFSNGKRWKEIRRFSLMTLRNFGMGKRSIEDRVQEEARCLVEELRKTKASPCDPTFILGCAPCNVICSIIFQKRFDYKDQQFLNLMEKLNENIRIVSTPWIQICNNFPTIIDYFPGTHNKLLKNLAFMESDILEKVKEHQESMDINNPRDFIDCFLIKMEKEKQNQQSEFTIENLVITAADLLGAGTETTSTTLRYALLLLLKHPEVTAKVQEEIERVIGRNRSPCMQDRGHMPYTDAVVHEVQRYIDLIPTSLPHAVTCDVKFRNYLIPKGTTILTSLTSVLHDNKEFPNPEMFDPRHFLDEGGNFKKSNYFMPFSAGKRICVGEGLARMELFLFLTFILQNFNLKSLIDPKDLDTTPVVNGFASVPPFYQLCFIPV
# Chain of Voltage-gated inwardly rectifying potassium channel KCNH2 (Homo sapiens) (Q12809 whole entry, looked up): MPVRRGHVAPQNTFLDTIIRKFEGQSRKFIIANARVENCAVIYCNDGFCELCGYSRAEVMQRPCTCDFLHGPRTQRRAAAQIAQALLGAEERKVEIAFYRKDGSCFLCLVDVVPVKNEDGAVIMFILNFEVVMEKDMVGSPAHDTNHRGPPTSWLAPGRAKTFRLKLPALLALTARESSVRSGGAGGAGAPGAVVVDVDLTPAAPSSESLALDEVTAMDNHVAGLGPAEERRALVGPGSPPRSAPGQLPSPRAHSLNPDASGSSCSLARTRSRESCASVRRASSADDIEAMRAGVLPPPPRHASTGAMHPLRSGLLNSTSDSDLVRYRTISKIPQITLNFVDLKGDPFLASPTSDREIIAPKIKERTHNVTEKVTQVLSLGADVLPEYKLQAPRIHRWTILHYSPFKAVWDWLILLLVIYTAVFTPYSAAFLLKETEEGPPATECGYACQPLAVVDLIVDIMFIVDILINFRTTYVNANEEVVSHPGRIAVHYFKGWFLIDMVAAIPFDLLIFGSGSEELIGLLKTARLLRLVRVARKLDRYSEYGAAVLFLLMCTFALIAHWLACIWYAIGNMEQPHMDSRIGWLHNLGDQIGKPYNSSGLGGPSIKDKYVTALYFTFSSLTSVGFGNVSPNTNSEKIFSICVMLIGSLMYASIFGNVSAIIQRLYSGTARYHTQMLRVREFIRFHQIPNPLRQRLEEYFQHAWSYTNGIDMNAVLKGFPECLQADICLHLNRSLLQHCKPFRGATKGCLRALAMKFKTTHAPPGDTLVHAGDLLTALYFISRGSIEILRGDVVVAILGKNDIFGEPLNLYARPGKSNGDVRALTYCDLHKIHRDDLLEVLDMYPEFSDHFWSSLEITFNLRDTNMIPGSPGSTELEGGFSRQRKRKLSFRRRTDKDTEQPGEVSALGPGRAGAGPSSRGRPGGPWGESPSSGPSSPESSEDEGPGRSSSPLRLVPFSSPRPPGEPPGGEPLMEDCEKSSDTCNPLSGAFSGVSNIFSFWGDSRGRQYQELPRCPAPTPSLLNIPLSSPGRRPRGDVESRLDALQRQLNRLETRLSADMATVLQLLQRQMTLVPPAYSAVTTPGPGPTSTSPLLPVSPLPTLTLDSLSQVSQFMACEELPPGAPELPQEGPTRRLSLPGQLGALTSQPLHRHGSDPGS
# Chain of Cytochrome P450 2C9 (Homo sapiens) (P11712 whole entry, looked up): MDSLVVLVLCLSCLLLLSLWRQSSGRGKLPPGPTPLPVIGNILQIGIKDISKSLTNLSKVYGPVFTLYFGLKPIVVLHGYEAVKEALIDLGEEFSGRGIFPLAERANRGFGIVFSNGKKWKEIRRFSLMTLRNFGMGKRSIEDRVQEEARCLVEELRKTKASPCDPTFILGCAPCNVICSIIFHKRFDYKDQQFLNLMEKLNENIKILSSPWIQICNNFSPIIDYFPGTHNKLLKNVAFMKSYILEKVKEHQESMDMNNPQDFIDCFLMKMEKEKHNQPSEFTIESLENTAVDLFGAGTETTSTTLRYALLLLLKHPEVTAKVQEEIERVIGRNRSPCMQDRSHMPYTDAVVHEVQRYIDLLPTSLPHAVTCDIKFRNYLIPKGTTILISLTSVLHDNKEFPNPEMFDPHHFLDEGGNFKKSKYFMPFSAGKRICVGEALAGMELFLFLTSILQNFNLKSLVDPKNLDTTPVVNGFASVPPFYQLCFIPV
# Chain of Cytochrome P450 3A4 (Homo sapiens) (P08684 whole entry, looked up): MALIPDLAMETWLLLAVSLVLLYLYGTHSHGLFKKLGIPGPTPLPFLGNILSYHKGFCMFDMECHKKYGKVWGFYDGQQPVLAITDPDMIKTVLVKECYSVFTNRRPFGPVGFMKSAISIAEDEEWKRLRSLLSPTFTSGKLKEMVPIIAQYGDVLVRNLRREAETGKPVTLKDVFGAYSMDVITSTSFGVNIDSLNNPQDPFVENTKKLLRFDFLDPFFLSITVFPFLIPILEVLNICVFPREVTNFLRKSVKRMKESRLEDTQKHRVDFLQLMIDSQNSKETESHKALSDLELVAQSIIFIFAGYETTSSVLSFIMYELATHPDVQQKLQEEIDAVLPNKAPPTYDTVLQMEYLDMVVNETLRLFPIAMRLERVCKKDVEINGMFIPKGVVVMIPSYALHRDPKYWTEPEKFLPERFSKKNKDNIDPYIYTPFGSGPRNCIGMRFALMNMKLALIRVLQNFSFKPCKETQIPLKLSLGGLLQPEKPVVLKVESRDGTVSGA
# Chain of Cytochrome P450 1A2 (Homo sapiens) (P05177 whole entry, looked up): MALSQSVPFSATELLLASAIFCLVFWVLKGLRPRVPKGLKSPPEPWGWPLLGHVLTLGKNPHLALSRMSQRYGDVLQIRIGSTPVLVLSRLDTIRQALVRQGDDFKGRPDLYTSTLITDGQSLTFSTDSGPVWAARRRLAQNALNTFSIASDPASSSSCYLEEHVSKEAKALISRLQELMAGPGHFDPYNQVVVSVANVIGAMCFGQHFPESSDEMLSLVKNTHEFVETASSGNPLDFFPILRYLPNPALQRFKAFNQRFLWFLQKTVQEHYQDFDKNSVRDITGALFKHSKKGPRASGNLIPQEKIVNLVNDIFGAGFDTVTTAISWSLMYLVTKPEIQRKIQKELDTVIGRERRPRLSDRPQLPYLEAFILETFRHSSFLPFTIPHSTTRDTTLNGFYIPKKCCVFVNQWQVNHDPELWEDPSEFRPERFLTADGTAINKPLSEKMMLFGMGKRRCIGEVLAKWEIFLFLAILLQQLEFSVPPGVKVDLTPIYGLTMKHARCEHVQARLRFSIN
SMILES,Potency [1],Potency [2],Potency [3],Potency [4],Potency [5],Potency [6],Potency [7],Potency [8],Potency [9]
N#Cc1c[nH]cc1-c1cccc2c1OC(F)(F)O2,inactive,inactive,inactive,5.64 µM (active),20 µM (active),1.59 µM (active),inactive,,
CCOC(=O)CCN(SN(C)C(=O)Oc1cccc2c1OC(C)(C)C2)C(C)C,0.1 µM (active),0.1 µM (active),,17.8 µM (active),12.6 µM (active),22.4 µM (active),,0.796 µM (active),
O=C(Cl)c1ccccc1F,inactive,inactive,,,,inactive,inactive,inactive,inactive
c1csc(-c2ccc(-c3cccs3)s2)c1,inactive,inactive,,17.8 µM (active),10 µM (active),1.12 µM (active),inactive,inactive,
Nc1ccc(N=Nc2ccccc2)cc1,inactive,inactive,,12.6 µM (active),,4.61 µM (active),inactive,inactive,
CCC(C)Nc1c([N+](=O)[O-])cc(C(C)(C)C)cc1[N+](=O)[O-] (stereo not given),inactive,inactive,,25.2 µM (active),,31.7 µM (active),,inactive,inactive
CSC1=N[C@@](C)(c2ccccc2)C(=O)N1Nc1ccccc1,inactive,inactive,,1.12 µM (active),35.6 µM (active),,inactive,inactive,
Clc1cc(Cl)c(-c2cc(Cl)c(Cl)cc2Cl)cc1Cl,inactive,inactive,inactive,,inactive,,inactive,inactive,inactive
CC(=O)C(Cl)C(=O)N(C)C (stereo not given),inactive,inactive,,inactive,inactive,inactive,inactive,inactive,inactive
CCC(C)Br (stereo not given),inactive,inactive,,inactive,inactive,inactive,inactive,inactive,
C=CCBr,inactive,inactive,33.6 µM (active),,,,inactive,inactive,inactive
Cc1cc(C2CC2)nc(Nc2ccccc2)n1,inactive,inactive,,39.9 µM (active),63.3 µM (active),2.52 µM (active),inactive,inactive,inactive
CC(Cc1ccc(OCC(=O)O)cc1)NCC(O)c1csc(C(F)(F)F)n1 (stereo not given),inactive,inactive,,inactive,inactive,35.6 µM (active),inactive,inactive,
Nc1nc(N)nc(Cl)n1,inactive,inactive,inactive,inactive,,inactive,inactive,,inactive
O.O.O.O=C([O-])[C@H]([O-])[C@@H]([O-])C(=O)[O-].O=C([O-])[C@H]([O-])[C@@H]([O-])C(=O)[O-].[K+].[K+].[Sb+3].[Sb+3],inactive,inactive,,,,,inactive,,
Cc1ccccc1OP(=O)(Oc1ccccc1C)Oc1ccccc1C,inactive,inactive,,1.6 µM (active),,,,,inactive
Clc1ccc(C2(Cn3cncn3)OCCO2)c(Cl)c1,inactive,inactive,63.3 µM (active),3.17 µM (active),17.8 µM (active),28.3 µM (active),inactive,,0.502 µM (active)
O=c1[nH]c(Cl)c(Cl)cc1Cl,inactive,inactive,inactive,inactive,,,inactive,,
Cc1ccn2nc(S(=O)(=O)Nc3c(F)cccc3F)nc2n1,inactive,inactive,inactive,inactive,39.9 µM (active),inactive,inactive,,
O=C(CCCCl)c1ccc(F)cc1,inactive,inactive,inactive,,inactive,11.5 µM (active),inactive,,inactive
COCCC#N,inactive,inactive,inactive,inactive,inactive,inactive,inactive,,
CCc1cccc(C)c1N(C(=O)CCl)[C@@H](C)COC,inactive,inactive,inactive,5.64 µM (active),17.8 µM (active),,inactive,,
O=C(N[C@H]1N=C(c2ccccc2F)c2cccc3c2N(CC3)C1=O)c1cc2ccccc2[nH]1,inactive,inactive,inactive,inactive,,inactive,7.56 µM (active),,inactive
O=P(Cl)(Cl)Cl,inactive,inactive,inactive,,,23.9 µM (active),inactive,,inactive
CSSC,inactive,inactive,inactive,80.6 µM (active),,,inactive,,inactive
